# Test results reported in PubChem BioAssay AID1159580 (chemical genetic matrix, 2015).
# Several values for one entry are separate records, joined by “and”; a condition that tells them apart may be missing. Identical values can stand only once. Hit rate of the full screen: of about 5,500 compounds, about 2,000 (36%) were called active. Inconclusive results (about 18%) are left out. This is one part of the list. A number with no mark means an inactive call. No stated cut-off is given here; in the data, active means normalized growth mostly below about 0.91 (no sharp cut-off); inconclusive means no clear call, values can overlap the other calls; inactive means mostly above about 0.92.
# Test: chemical genetic growth profiling, strain panel (AID 1159580);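 further: tested at 20 µM; growth read once vehicle control cultures reached saturation at 30 °C; 1 = growth at the plate median or of vehicle wells; lower values mean less growth of the strain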
# Settings: S. cerevisiae deletion strains, growth OD
smiles,measurement,setting,value
CN(C)CCc1c[nH]c2ccc(CS(=O)(=O)N3CCCC3)cc12,normalized growth,"locus YAL013W, strain DEP1, hits give low values",0.991
same,normalized growth,"locus YAL021C, strain ccr4, hits give low values",0.991
same,normalized growth,"locus YAL026C, strain drs2, hits give low values",0.976
same,normalized growth,"locus YAL030W, strain snc1, hits give low values",1.01
same,normalized growth,"locus YBL061C, strain skt5, hits give low values",1.01
same,normalized growth,"locus YBR009C, strain hhf1, hits give low values",0.925
same,normalized growth,"locus YBR021W, strain FUR4, hits give low values",1
same,normalized growth,"locus YBR023C, strain chs3, hits give low values",0.997
same,normalized growth,"locus YBR171W, strain sec66, hits give low values",1
same,normalized growth,"locus YBR229C, strain ROT2, hits give low values",0.995
same,normalized growth,"locus YBR231C, strain swc5, hits give low values",0.993
same,normalized growth,"locus YBR279W, strain paf1, hits give low values",0.986
same,normalized growth,"locus YCL011C, strain gbp2, hits give low values",0.982
same,normalized growth,"locus YCL016C, strain dcc1, hits give low values",1.02
same,normalized growth,"locus YCL029C, strain bik1, hits give low values",0.981
same,normalized growth,"locus YCL069W, strain vba3, hits give low values",0.977
same,normalized growth,"locus YCR088W, strain abp1, hits give low values",0.986
same,normalized growth,"locus YDL005C, strain med2, hits give low values",1.01
same,normalized growth,"locus YDL035C, strain GPR1, hits give low values",1.01
same,normalized growth,"locus YDL040C, strain nat1, hits give low values",0.99
same,normalized growth,"locus YDL074C, strain BRE1, hits give low values",1.05
same,normalized growth,"locus YDL101C, strain DUN1, hits give low values",0.987
same,normalized growth,"locus YDL134C, strain PPH21, hits give low values",0.99
same,normalized growth,"locus YDL185W, strain tfp1, hits give low values",0.979
same,normalized growth,"locus YDL192W, strain arf1, hits give low values",0.991
same,normalized growth,"locus YDR001C, strain nth1, hits give low values",0.98
same,normalized growth,"locus YDR069C, strain doa4, hits give low values",0.992
same,normalized growth,"locus YDR101C, strain arx1, hits give low values",0.986
same,normalized growth,"locus YDR137W, strain rgp1, hits give low values",0.986
same,normalized growth,"locus YDR150W, strain NUM1, hits give low values",0.999
same,normalized growth,"locus YDR159W, strain sac3, hits give low values",0.831 (active)
same,normalized growth,"locus YDR162C, strain NBP2, hits give low values",1.01
same,normalized growth,"locus YDR195W, strain ref2",0.937
same,normalized growth,"locus YDR297W, strain sur2, hits give low values",0.996
same,normalized growth,"locus YDR318W, strain mcm21, hits give low values",0.996
same,normalized growth,"locus YDR334W, strain swr1, hits give low values",0.949
same,normalized growth,"locus YDR335W, strain msn5, hits give low values",0.982
same,normalized growth,"locus YDR388W, hits give low values",0.988
same,normalized growth,"locus YDR392W, strain spt3, hits give low values",0.972
same,normalized growth,"locus YDR502C, strain sam2, hits give low values",0.989
same,normalized growth,"locus YEL003W, strain gim4, hits give low values",0.977
same,normalized growth,"locus YEL037C, strain rad23, hits give low values",0.976
same,normalized growth,"locus YEL061C, strain CIN8 (second series), hits give low values",0.958
same,normalized growth,"locus YEL061C, strain CIN8, hits give low values",1
same,normalized growth,"locus YER015W, strain faa2, hits give low values",0.993
same,normalized growth,"locus YER016W, strain bim1, hits give low values",1.05
same,normalized growth,"locus YER110C, hits give low values",0.99
same,normalized growth,"locus YER111C, strain swi4, hits give low values",0.998
same,normalized growth,"locus YER155C, strain BEM2 (second series), hits give low values",1.02
same,normalized growth,"locus YER155C, strain BEM2, hits give low values",1.02
same,normalized growth,"locus YER167W, strain BCK2, hits give low values",0.992
same,normalized growth,"locus YFR010W, strain ubp6, hits give low values",0.947
same,normalized growth,"locus YGL078C, strain dbp3, hits give low values",0.985
same,normalized growth,"locus YGL086W, strain mad1, hits give low values",0.988
same,normalized growth,"locus YGL167C, strain pmr1, hits give low values",0.983
same,normalized growth,"locus YGL173C, strain kem1, hits give low values",0.958
same,normalized growth,"locus YGL227W, strain vid30, hits give low values",0.966
same,normalized growth,"locus YGL240W, strain doc1, hits give low values",0.926
same,normalized growth,"locus YGL248W, strain PDE1, hits give low values",0.993
same,normalized growth,"locus YGL253W, strain hxk2, hits give low values",1
same,normalized growth,"locus YGR078C, strain PAC10, hits give low values",1.01
same,normalized growth,"locus YGR135W, strain pre9, hits give low values",0.999
same,normalized growth,"locus YGR229C, strain SMI1, hits give low values",1.01
same,normalized growth,"locus YGR252W, strain gcn5, hits give low values",1.03
same,normalized growth,"locus YHR013C, strain ard1, hits give low values",1.02
same,normalized growth,"locus YHR027C, strain rpn1, hits give low values",0.984
same,normalized growth,"locus YHR030C, strain SLT2, hits give low values",0.995 and 0.96
same,normalized growth,"locus YHR079C, strain IRE1 (second series), hits give low values",0.981
same,normalized growth,"locus YHR079C, strain IRE1, hits give low values",0.984
same,normalized growth,"locus YHR094C, strain hxt1, hits give low values",0.987
same,normalized growth,"locus YHR129C, strain ARP1, hits give low values",0.981
same,normalized growth,"locus YHR142W, strain chs7, hits give low values",0.976
same,normalized growth,"locus YHR200W, strain rpn10, hits give low values",0.991
same,normalized growth,"locus YIL066C, strain RNR3, hits give low values",0.998
same,normalized growth,"locus YIL073C, strain SPO22, hits give low values",0.999
same,normalized growth,"locus YIL125W, strain kgd1, hits give low values",0.994
same,normalized growth,"locus YIR030C, strain dcg1, hits give low values",0.983
same,normalized growth,"locus YJL092W, strain hpr5, hits give low values",0.99
same,normalized growth,"locus YJL095W, strain BCK1 (second series), hits give low values",0.991
same,normalized growth,"locus YJL095W, strain BCK1, hits give low values",0.984 and 0.977
same,normalized growth,"locus YJL115W, strain asf1, hits give low values",0.987
same,normalized growth,"locus YJL129C, strain trk1, hits give low values",0.994
same,normalized growth,"locus YJL134W, strain LCB3, hits give low values",0.991
same,normalized growth,"locus YJL154C, strain vps35, hits give low values",0.978
same,normalized growth,"locus YJL164C, strain tpk1, hits give low values",0.99
same,normalized growth,"locus YJL166W, strain qcr8, hits give low values",0.986
same,normalized growth,"locus YJL168C, strain set2, hits give low values",0.987
same,normalized growth,"locus YJL187C, strain SWE1 (second series), hits give low values",0.986
same,normalized growth,"locus YJL187C, strain SWE1, hits give low values",1.01
same,normalized growth,"locus YJR043C, strain POL32, hits give low values",0.994
same,normalized growth,"locus YJR066W, strain TOR1, hits give low values",0.925
